A short description of experiment [1]: Cell Viability - Mesenchymal (AID 546).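 Note: cells exposed to compound for 40 hours before reading.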 Particulars: mesenchymal cells viability, qHTS; series mostly up to 91.7 µM. The gist of the method:
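Human renal mesenchymal cells (glomerulus-derived), 1000 cells/well, 5 hr 37 °C pre-incubation; compound 40 hr, 37 °C; CellTiter-Glo, 20 min RT; luminescence; AC50 via Hill equation.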
(In qHTS, concentration-response curves come from the screen itself.)

The nature of experiment [2]: Cellular Toxicity (caspase-3) Mesangial (AID 660).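 Note: combined caspase 3 and 7 activity read by Caspase-Glo luminescence; cells exposed to compound for 16 h before the caspase read.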 Particulars: mesangial cells, normalized: DMSO 0%, 100 µM tamoxifen 100%; series mostly up to 91.7 µM. In a few lines: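 Luminescent Caspase-Glo 3/7 readout (aminoluciferin substrate cleavage, 20 min RT) after 16 h compound exposure at 37 °C of normal human mesangial cells. Signal increase normalized between DMSO basal and 100 uM tamoxifen; Hill-equation AC50.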

Experiment [3] is described as follows: Cellular Toxicity (caspase-3) N2a (AID 665).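 Note: compound exposure lasted 16 h at 37 °C before readout.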 As to conditions: N2a cells, luminescence, normalized: DMSO 0%, 10 µM staurosporine 100%; at 92.2 µM (top of the series). In a few lines:
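Luminescent Caspase-Glo 3/7 readout in N2a mouse neuroblastoma cells after 16 h compound exposure at 37 °C. Signal scaled to DMSO (basal) and 10 uM staurosporine (100%). Concentration-response fitted with Hill equation for AC50.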

Experiment [4] can be described thus: MultiTox-Fluor Cytotoxicity Assay - LYMP1-001 - Live Cells (AID 947).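 Note: 0% = DMSO only and full inhibition = tetraoctylammonium bromide control.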 Particulars: LYMP1-001 lymphoblastoid cells, live-cell protease fluorescence viability; series mostly up to 92.2 µM.
A short description of experiment [5]: Cell Viability - LYMP2-007 (AID 979).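 Note: cells exposed to compound for 24 h before reading; 0% = DMSO only and the negative end = 92 µM tetraoctylammonium bromide; nearly all actives have a fitted effect of over 60% in size.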 As to conditions: LYMP2-007 lymphoblastoid cell viability; series mostly up to 92.2 µM. In a few lines: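 qHTS cytotoxicity: 2500 cells/well, 5 hr 37 C settle, compound 24 hr 37 C, CellTiter-Glo 30 min RT, luminescence. Decrease in ATP = toxicity. AC50 by standard Hill equation; tetraoctylammonium bromide positive control.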

Experiment [6] is described as follows: Cell Viability - LYMP2-018 (AID 985).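 Note: plate controls were DMSO only for no effect and tetraoctylammonium bromide at 92 µM for full effect; nearly all actives have a fitted effect of over 50% in size.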 As to conditions: LYMP2-018 lymphoblastoid cells, viability (qHTS); series mostly up to 92.2 µM. In a few lines:
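2500 cells/well; 5 hr 37 C; cmpd 24 hr 37 C, complete medium; CellTiter-Glo 30 min RT; luminescence. Tetraoctylammonium bromide positive control. AC50 via Hill fit.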

Experiment [7] addresses Estrogen receptor (Homo sapiens) (UniProt P03372). The experiment is described as follows: qHTS assay for small molecule agonists of estrogen receptor alpha signaling (AID 588514; calls by dose curve;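 note: 0% = vehicle only and 100% = reference agonist; nearly all actives have a fitted effect of over 70% in size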). Particulars: ER-alpha-UAS-bla HEK293, beta-lactamase ratio, 18 h; series mostly up to 76.8 µM. The gist of the method:
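Read-out: CCF4 fluorescence from a beta-lactamase reporter in ER-alpha-UAS-bla HEK 293 cells after 18 hrs of compound exposure at 37 C. Normalized to 20 nM 17-beta-estradiol (100%) and DMSO (0%).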

In experiment [8] the target is Retinoic acid receptor RXR-alpha (Homo sapiens) (UniProt P19793). The experiment is described as follows: qHTS assay for small molecule agonists of retinoid X receptor alpha signaling (AID 588544; calls by dose curve;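 note: 0% = DMSO basal wells and 100% = reference agonist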). Particulars: HEK293T RXRa-UAS-bla, beta-lactamase reporter, 18 h; series mostly up to 76.7 µM.
A short description of experiment [9]: qHTS assay for small molecule activators of the p53 signaling pathway (AID 651743; active = well fitted activation curve with a large enough effect in the signal ratio, not every such curve was filed as active; the % refers to the signal ratio; note: % of control where 0% means no effect). Particulars: HCT-116 p53RE-bla, beta-lactamase FRET ratio, 16 h; activation: stronger effect = higher value. The gist of the method: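 Reporter: beta-lactamase driven by p53 response elements, stably integrated in HCT-116 cells. Cells seeded at 4,000/well, 5 h preincubation, compound (DMSO) 16 h at 37 C; B/G FRET substrate 2 h RT; fluorescence intensity read.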

Experiment [10] concerns the target Nuclear receptor ROR-gamma (Homo sapiens) (UniProt P51449). The experiment is described as follows: qHTS assay for small molecule antagonists of the retinoid-related orphan receptor gamma (ROR-gamma) signaling pathway (AID 651802). Note: nearly all actives have a fitted effect of over 60% in size. Note: potency is the fitted concentration of half-maximal effect. As to conditions: ROR-gamma antagonist cell reporter assay; series mostly up to 92.2 µM. In a few lines:
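Luciferase read-out: ONE-Glo luminescence after 30 min at room temperature, following 16hr doxycycline induction at 37C, 5% CO2 of CHO cells with TET-inducible ROR and RORE-LUC reporter; decreased luminescence = reduced reporter activity.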

Experiment [11] is described as follows: MultiTox-Fluor Cytotoxicity Assay - LYMP1-002 - Live Cells (AID 955).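 Note: cells exposed to compound for 16 hours; % is set by controls: 0 for no effect and ±100 for the full control effect.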 As to conditions: LYMP1-002 lymphoblastoid live-cell protease fluorescence viability; series mostly up to 46.1 µM. The gist of the method: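 LYMP1-002 lymphoblastoid cells; 2500 cells/well; 16 hr compound exposure, 37 C; MultiTox-Fluor reagent 60 min RT; live-cell fluorescence Ex/Em=405/510; qHTS concentration-response, Hill-equation AC50; tetraoctylammonium bromide positive control.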

Experiment [12] in a line: Cell Viability - LYMP2-013 (AID 970).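 Note: 0% = DMSO only and full inhibition = tetraoctylammonium bromide control; nearly all actives have a fitted effect of over 55% in size.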 As to conditions: LYMP2-013 lymphoblastoid cells viability; series mostly up to 92.2 µM. The gist of the method:
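CellTiter-Glo luminescence (cellular ATP) read after 30 min at RT. Cells: human lymphoblastoid line, 2500/well, 24 hr compound exposure at 37 C. Tetraoctylammonium bromide positive control; AC50 via standard Hill fit of qHTS titrations.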

The nature of experiment [13]: Cell Viability - LYMP2-010 (AID 981).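 Note: cells exposed to compound for 24 hours at 37 °C; nearly all actives have a fitted effect of over 55% in size.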 Note: potency is the fitted concentration of half-maximal effect. Particulars: LYMP2-010 lymphoblastoid cell viability, qHTS; series mostly up to 92.2 µM. The gist of the method:
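qHTS cytotoxicity, 1536-well: 2500 cells/well, 5 hr settle, 24 hr compound at 37 C, CellTiter-Glo 30 min RT, luminescence read. Decrease in ATP = toxicity; AC50 via standard Hill equation. Positive control tetraoctylammonium bromide.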

Experiment [14] is described as follows: Cell Viability - LYMP1-002 - Assay at 24 hr (AID 993). Note: % is set by controls: 0 for no effect and ±100 for the full control effect. Particulars: LYMP1-002 lymphoblastoid cells viability; series mostly up to 92.2 µM. In a few lines:
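CellTiter-Glo luminescence (intracellular ATP) after 24 h compound exposure, 37 C, in LYMP1-002 human lymphoblastoid cells; decreased ATP taken as cytotoxicity. AC50 from standard Hill fit of concentration-response curves.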

The target in experiment [15] is Peroxisome proliferator-activated receptor gamma (Homo sapiens) (UniProt P37231). The experiment is described as follows: qHTS assay for small molecule agonists of peroxisome proliferator-activated receptor gamma signaling (AID 588536; active = well fitted curve in the direction sought with a large enough effect in the signal ratio, with a control signal flat, not every such curve was filed as active; the % refers to the signal ratio;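 note: 0% = DMSO basal wells and 100% = rosiglitazone at 2 µM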). As to conditions: HEK293 PPARg-UAS-bla, beta-lactamase ratio, 16 h, percent of rosiglitazone response, DMSO as zero; series mostly up to 76.7 µM. In a few lines:
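Cells were plated and held 6–6.5 h at 37 C, then compounds were added as a titration series. After a further 16 h, CCF4 dye was loaded for 2 h at room temperature and emission at 460/530 nm recorded.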

The target is the same in experiment [16]. The experiment is described as follows: qHTS assay for small molecule antagonists of peroxisome proliferator-activated receptor gamma signaling (AID 588537; active = well fitted inhibition curve with a large enough effect in the signal ratio, with a control signal flat, not every such curve was filed as active; the % refers to the signal ratio;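 note: reporter cells co-stimulated with 50 nM rosiglitazone agonist during compound treatment; % of control where 0% means no effect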). As to conditions: HEK293 PPARg-UAS-bla, beta-lactamase ratio, antagonist mode; series mostly up to 76.8 µM. In a few lines: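 Read-out: CCF4 fluorescence (ex 405, em 460/530 nm) after 2 h at RT. Cells were HEK293 carrying a UAS-bla reporter and treated 16 h at 37 C with compound plus rosiglitazone (50 nM final). Normalized to rosiglitazone and DMSO.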

Experiment [17] can be described thus: qHTS assay for small molecule agonists of the antioxidant response element (ARE) signaling pathway (AID 651741; active = well fitted activation curve with a large enough effect in the signal ratio; the % refers to the signal ratio; note: % of control where 0% means no effect). Particulars: HepG2 ARE-bla reporter, beta-lactamase FRET ratio, 16 h; series mostly up to 96 µM. The gist of the method:
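HepG2 ARE-bla reporter cells, 2,000/well; 5 h settle at 37 C/5% CO2; compound pin transfer (23 nL, DMSO); 16 h at 37 C; LiveBLAzer B/G FRET substrate, 2 h RT; fluorescence intensity read.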

Experiment [18] is described as follows: qHTS assay for small molecule disruptors of the mitochondrial membrane potential - 1 hr assay (AID 651754; calls by dose curve; note: % is set by controls: 0 for no effect and ±100 for the full control effect; nearly all actives have a fitted effect of over 35% in size). As to conditions: series mostly up to 92.2 µM. The gist of the method: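 Read-out: dye fluorescence at 490 nm ex/535 nm em (monomers) and 540 nm ex/590 nm em (aggregates) in HepG2 cells. Compound exposure 1 hr at 37C, followed by 30 min dye loading.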

A short description of experiment [19]: qHTS assay for environmental chemicals that activate the Aryl hydrocarbon Receptor (AhR) signaling pathway (AID 651777). Note: % of control where 0% means no effect; nearly all actives have a fitted effect of over 15% in size. Particulars: 1A2-DRE human hepatoma cells, luciferase, 24 h; activation: stronger effect = higher value. The gist of the method:
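1A2-DRE human hepatoma reporter line; 1,200 cells/well; cmpd or DMSO 24 h, 37 C/5% CO2; One-Glo 30 min RT; luciferase lum.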

Experiment [20] can be described thus: Cell Viability - SK-N-SH (AID 435; calls by dose curve;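 note: potency is the fitted concentration of half-maximal effect; compound exposure lasted 40 h at 37 °C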). Particulars: SK-N-SH neuroblastoma cell viability qHTS. The gist of the method:
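SK-N-SH human neuroblastoma cells (1500/well) were exposed to compounds in complete medium for 40 h at 37 °C, and intracellular ATP was then measured by CellTiter-Glo luminescence. AC50 was taken from Hill fits, normalized to DMSO and 100 uM tamoxifen.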

Values joined by “and” are separate entries in the source; they are usually repeats but may differ in a detail not shown here. Equal entries are not always repeated. A number with no mark means an inactive call. Inconclusive results are not listed. Active and inactive are the calls of the source. Unless noted, calls come from the whole dose curve; as a rule, active = well fitted curve in the direction sought with a large enough effect; inconclusive = small, poorly fitted or top-dose-only effect, or another doubt; inactive = no such curve, though single readings can be large; an effect the other way counts as inactive or inconclusive. Bounds are passed on as bounds.

The values below come from PubChem BioAssay (NCATS).

Retinoic acid receptor RXR-alpha (Homo sapiens), sequence (P19793 whole entry, looked up): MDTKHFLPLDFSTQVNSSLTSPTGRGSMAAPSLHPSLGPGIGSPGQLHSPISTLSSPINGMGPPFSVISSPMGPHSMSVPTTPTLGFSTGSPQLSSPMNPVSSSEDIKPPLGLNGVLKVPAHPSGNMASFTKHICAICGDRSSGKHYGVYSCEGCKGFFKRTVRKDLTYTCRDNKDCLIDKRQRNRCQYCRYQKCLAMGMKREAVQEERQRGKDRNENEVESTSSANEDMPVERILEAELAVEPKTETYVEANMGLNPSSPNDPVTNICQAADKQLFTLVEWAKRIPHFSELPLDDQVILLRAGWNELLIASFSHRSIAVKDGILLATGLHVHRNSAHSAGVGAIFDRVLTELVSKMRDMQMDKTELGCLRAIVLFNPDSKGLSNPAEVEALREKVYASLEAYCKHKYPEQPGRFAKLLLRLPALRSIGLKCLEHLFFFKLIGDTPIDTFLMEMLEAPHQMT
Peroxisome proliferator-activated receptor gamma (Homo sapiens), sequence (P37231 whole entry, looked up): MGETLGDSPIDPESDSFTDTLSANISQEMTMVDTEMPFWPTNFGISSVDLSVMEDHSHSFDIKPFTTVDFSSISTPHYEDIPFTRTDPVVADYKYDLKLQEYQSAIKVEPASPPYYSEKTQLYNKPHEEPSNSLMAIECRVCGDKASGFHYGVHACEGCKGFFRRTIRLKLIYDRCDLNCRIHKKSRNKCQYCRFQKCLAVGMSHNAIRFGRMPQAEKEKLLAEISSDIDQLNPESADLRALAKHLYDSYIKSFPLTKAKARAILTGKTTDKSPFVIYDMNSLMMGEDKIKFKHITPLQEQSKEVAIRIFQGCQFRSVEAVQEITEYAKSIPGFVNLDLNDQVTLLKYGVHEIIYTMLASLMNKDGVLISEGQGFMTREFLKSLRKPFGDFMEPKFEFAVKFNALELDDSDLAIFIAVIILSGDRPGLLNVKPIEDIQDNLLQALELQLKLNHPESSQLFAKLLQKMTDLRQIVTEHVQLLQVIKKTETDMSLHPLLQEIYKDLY
Estrogen receptor (Homo sapiens), sequence (P03372 whole entry, looked up): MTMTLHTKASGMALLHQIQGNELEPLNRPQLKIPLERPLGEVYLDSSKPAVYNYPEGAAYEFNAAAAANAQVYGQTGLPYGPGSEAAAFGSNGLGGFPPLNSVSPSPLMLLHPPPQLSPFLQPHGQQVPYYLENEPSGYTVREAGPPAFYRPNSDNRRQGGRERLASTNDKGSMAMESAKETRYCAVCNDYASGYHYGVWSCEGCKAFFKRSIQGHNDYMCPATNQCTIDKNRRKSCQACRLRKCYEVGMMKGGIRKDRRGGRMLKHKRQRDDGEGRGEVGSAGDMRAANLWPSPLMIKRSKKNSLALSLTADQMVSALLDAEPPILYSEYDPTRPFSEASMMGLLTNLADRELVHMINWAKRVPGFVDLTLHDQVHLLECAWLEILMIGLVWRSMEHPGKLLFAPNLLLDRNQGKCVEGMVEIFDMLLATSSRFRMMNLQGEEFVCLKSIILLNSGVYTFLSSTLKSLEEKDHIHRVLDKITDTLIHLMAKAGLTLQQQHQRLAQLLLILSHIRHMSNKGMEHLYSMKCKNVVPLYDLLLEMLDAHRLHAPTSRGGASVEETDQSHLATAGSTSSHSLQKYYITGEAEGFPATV
Nuclear receptor ROR-gamma (Homo sapiens), sequence (P51449 whole entry, looked up): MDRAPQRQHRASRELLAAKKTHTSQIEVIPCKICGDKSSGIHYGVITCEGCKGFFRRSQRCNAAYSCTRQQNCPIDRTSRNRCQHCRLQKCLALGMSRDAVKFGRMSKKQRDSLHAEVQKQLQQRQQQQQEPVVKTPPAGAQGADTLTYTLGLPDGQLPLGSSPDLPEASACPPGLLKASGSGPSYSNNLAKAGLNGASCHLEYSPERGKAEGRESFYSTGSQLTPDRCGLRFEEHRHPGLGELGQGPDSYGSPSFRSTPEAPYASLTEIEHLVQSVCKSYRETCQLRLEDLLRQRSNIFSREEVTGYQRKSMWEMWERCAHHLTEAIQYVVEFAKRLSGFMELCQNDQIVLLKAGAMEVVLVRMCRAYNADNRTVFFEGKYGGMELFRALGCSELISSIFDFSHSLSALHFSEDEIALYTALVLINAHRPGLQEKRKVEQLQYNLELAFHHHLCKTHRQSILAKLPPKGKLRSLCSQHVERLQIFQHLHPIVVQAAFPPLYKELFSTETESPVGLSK

Regarding `c1nc[nH]n1`, the call in experiment [1] and in experiment [2] was inactive. In experiment [3], the caspase-3 activation was -1.83%. Moreover, the Potency result in experiment [4], in experiment [5], in experiment [6], in [7], in experiment [8] and in experiment [10] was “inactive” in each case. In addition, in experiment [9], the activation is -1.22%.
`OCC1CO1` (stereo not given): the caspase-3 activation in experiment [3] is -2.46%. In addition, the Potency entry in experiment [4], in [12], in [5], in experiment [13], in [6] and in [14] was “inactive” throughout. Further, the Potency entry in experiment [16], in experiment [8], in experiment [17] and in experiment [18] was “inactive” throughout. For the same molecule, the molecule was called inactive in experiment [11] and in experiment [15]. For the same molecule, the activation in [9] is -2.94% and 1.37%; in experiment [19], -0.664% and -1.74%.
As to `Cc1cccc([N+](=O)[O-])c1`, the result in experiment [1], in experiment [2] and in experiment [11] was inactive. In [3], the caspase-3 activation is 2.99%. In addition, the Potency result in experiment [12], in experiment [14], in [7], in experiment [16], in experiment [8] and in [17] was “inactive” in each case.
With `CCSC(=O)Cl`, the Potency in experiment [20] was above 92 µM. Moreover, the molecule was called inactive in [11] and in [15]. The Potency result in experiment [12], in experiment [14], in experiment [7], in experiment [16], in experiment [8] and in experiment [17] was “inactive” throughout. In addition, in experiment [10], the Potency result was “inactive”.
On to `CCN(CC)c1ccccc1`, for which the molecule was classed as inactive in experiment [1], in experiment [2] and in experiment [11]. Moreover, the caspase-3 activation in experiment [3] is -1.42%. The Potency entry in experiment [4], in experiment [5], in [8], in experiment [17], in experiment [18] and in experiment [10] was “inactive” each time. In addition, the activation was 0.724% in [9] and -0.415% in experiment [19].
In the case of `CC(C)(OO)c1ccccc1`, the Potency was above 92 µM in [20], 25.1 µM (active) in experiment [13] and 42.2 µM (active) in experiment [10]. In addition, the molecule was called inactive in experiment [1], in [2], in experiment [11] and in experiment [15]. The caspase-3 activation in experiment [3] was -2.62%. In addition, the Potency result in experiment [14], in [16], in experiment [8] and in [17] was “inactive” throughout. The activation in experiment [19] is 0.536% and 0.232%.
